Laboratory results from PubChem BioAssay AID588742 (Southern Research Specialized Biocontainment Screening …, 2011).
Among all 1,800 compounds or so, about 410 (23%) were called active. No rule for the calls is given here. Not all results are given here. Results with a measured potency or affinity are listed apart.

assay: viability of Vero cells under compound – cytotoxicity control for flavivirus capping enzyme inhibitors (AID 588742); conditions: cytotoxicity counter-screen; series mostly up to 40 µM

Compound | outcome
CCc1ccc(N(C(=O)c2csnn2)C(C(=O)NC(C)(C)CC)c2cccnc2)cc1 (configuration not stated) | inactive
O=C1OC(c2ccccc2)/C(=C(/O)c2ccc(Cl)cc2)C1=O (configuration not stated) | inactive
CC(C)c1noc2ncc(C(=O)c3cc(Cl)cc(Cl)c3O)cc12 | inactive
CCCCn1c(=O)nc2n(-c3ccccc3)c3ccccc3cc-2c1=O | inactive
O=C1c2ccccc2C(=O)c2c(/C=C/N3CCCCC3)ccnc21 | inactive
O=S(=O)(Nc1c(O)ccc2ccccc12)c1ccccc1 | inactive
O=c1ccc2c(-c3ccccc3S(=O)(=O)O)c3ccc(O)c(O)c3oc-2c1O | inactive
Cc1ccc(S(=O)(=O)NN2C(=O)/C(=C/c3ccc(C(=O)O)cc3)SC2=S)cc1 | inactive
N#CC1=C(N)N(c2ccccc2)C2=C(C(=O)CCC2)C1c1ccsc1 (configuration not stated) | inactive
C=CCn1c(SCC(=O)c2ccccc2)nnc1-c1ccc2c(c1)OCO2 | inactive
N#C/C(=C\c1cccs1)C(=O)c1ccccc1 | inactive
CC(=O)OCC1=C(C(=O)O)N2C(=O)C(NC(=O)CCn3nc(C(F)(F)F)c(Br)c3C3CC3)C2SC1 (configuration not stated) | inactive
COc1ccc(N2CCN(C(=O)CCC(=O)N3Cc4ccccc4Oc4ncccc43)CC2)cc1 | inactive
CN1C(C(=O)NCc2cccs2)=CC(c2ccc(F)cc2)=NS1(=O)=O | inactive
O=C(O)C(c1ccccc1)N1C(=O)/C(=C/c2cccs2)SC1=S (configuration not stated) | inactive
Nc1ccc(S(=O)(=O)Nc2nccs2)cc1N=Nc1ccccc1[N+](=O)[O-] | inactive
CCOC(=O)c1cc(-c2ccco2)nc2c1c(C)nn2CCC#N | inactive
COc1cc(C(C2C(=O)CC(C)(C)CC2=O)C2C(=O)CC(C)(C)CC2=O)ccc1O | inactive
COc1cccc(/C=C2\SC(=S)N(NS(=O)(=O)c3ccccc3)C2=O)c1OC | inactive
O=C1NC(=S)N/C1=C/C=C/c1ccccc1 | inactive
CN(C)c1ccc(C=Nc2ccc(N(C)C)cc2)cc1 | inactive
CCCC(C(=O)O)N1C(=O)/C(=C2\C(=O)N(C)c3ccccc32)SC1=S (configuration not stated) | inactive
CCN1/C(=C2\C(=O)N(C)C(=S)N2C)C=Cc2cc(OC)ccc21 | inactive
O=C(O)CN1C(=O)/C(=C\c2cccc(OCc3ccc(Cl)cc3Cl)c2)SC1=S | inactive
O=C(CNC(=O)N1CC(=O)Nc2ccccc21)Nc1cccc(F)c1 | inactive

Compound | outcome
O=C(O)c1[nH]c2ccccc2c1C(c1ccccc1)c1c(C(=O)O)[nH]c2ccccc12 | inactive
Cc1ccc(/C=C2\S/C(=N/S(=O)(=O)c3cccs3)NC2=O)cc1 | inactive
O=C(O)c1ccc(NS(=O)(=O)c2ccc3c(c2)C(=O)c2cc(S(=O)(=O)Nc4ccc(C(=O)O)cc4)ccc2-3)cc1 | inactive
O=C(O)c1ccc(NC2=C/C(=N/S(=O)(=O)c3cccs3)c3ccccc3C2=O)cc1 | inactive
O=C(O)c1ccc(Nc2nc3ccccc3nc2NS(=O)(=O)c2ccc(F)cc2)cc1 | inactive
Cc1ccc(S(=O)(=O)/N=C2\C=C(NS(=O)(=O)c3ccc(C)cc3)C(=O)c3ccccc32)cc1 | inactive
CC(C)(C)c1ccc(S(=O)(=O)/N=C2\C=C(NS(=O)(=O)c3ccccc3)C(=O)c3ccccc32)cc1 | inactive
Cc1ccc(N2C(N)=C(C#N)C(c3cccnc3)C3=C2CCCC3=O)cc1 (configuration not stated) | inactive
C=CCOc1cccc(C2C(C(=O)c3cc4ccccc4o3)=C(O)C(=O)N2c2cc(C)on2)c1 (configuration not stated) | inactive
CCOc1ccc(NS(=O)(=O)c2ccc(Cl)c(N=Nc3c(O)[nH]c(=S)[nH]c3=O)c2)cc1Br | inactive
C/C(=N\Nc1cccc(C(=O)O)c1)c1ccc2c(c1)Nc1ccccc1S2 | inactive
CC(N=Cc1cccc(O)c1O)c1ccccc1 (configuration not stated) | inactive
CSc1ccc(C(c2c(C(=O)O)[nH]c3ccccc23)c2c(C(=O)O)[nH]c3ccccc23)cc1 | inactive
CN(C(=S)Nc1ccc(SC(F)F)cc1)c1ccc(O)cc1 | inactive
CC(C)c1nc(SCC(=O)N2CCCC2)c2ccccc2n1 | inactive
CC(=O)OCC1=C(C(=O)O)N2C(=O)C(NC(=O)c3ccc(COc4c(C)cccc4Cl)o3)C2SC1 (configuration not stated) | inactive
Cc1ccc([C@@H]2CC=C(C(=O)O)[C@H](c3ccc(Br)cc3)N2S(=O)(=O)c2ccc(C)cc2)cc1 | inactive
CC1=C/C(=C(/c2cc(C)c(O)c(Br)c2)c2ccccc2S(=O)(=O)O)C=C(Br)C1=O | inactive
COc1cc(/C=C2\SC(=S)N(C(C(=O)O)c3ccccc3)C2=O)cc(OC)c1OC (configuration not stated) | inactive
C[N+](C)(CCOc1ccccc1)Cc1ccccc1 (tested in a mixture with another compound) | inactive
O=C(CSc1nc2scc(-c3ccco3)c2c(=O)n1-c1ccccc1)NCC1CCCO1 (configuration not stated) | inactive
CC(C)(C)C1CCc2c(sc(NC(=O)C3CC=CCC3C(=O)O)c2C#N)C1 (configuration not stated) | inactive
O=C(NC(NC(=S)Nc1ccccc1C(=O)O)C(Cl)(Cl)Cl)c1ccccc1 (configuration not stated) | inactive
C=CCOc1ccc(C(c2c(C(=O)O)[nH]c3ccccc23)c2c(C(=O)O)[nH]c3ccccc23)cc1 | inactive
COc1cccc(C=Nc2cc(C(C)C)c(O)cc2C)c1O | inactive

Compound | outcome
O=C(O)COc1ccccc1/C=N/NC(=O)c1cc(-c2ccc(Cl)cc2)nc2ccccc12 | inactive
Cc1c(Cl)cccc1NS(=O)(=O)c1ccc2c(c1)C1C=CCC1C(c1ccc(C(=O)O)cc1)N2 (configuration not stated) | inactive
CCOc1ccc(N(C)C(=O)CCc2nnc3ccc(N4CCCC4)nn23)cc1 | inactive
Cn1c(SCC(=O)N2CCCCC2)nc2cccnc21 | inactive
O=C1NC2=C(C(=O)CCC2)C(c2ccccc2[N+](=O)[O-])N1 (configuration not stated) | inactive
Nc1sc2c(c1C(=O)NC1CC1)CCCC2 | inactive
O=C(CCCN1C(=O)/C(=C/c2ccco2)SC1=S)Nc1cccc(C(=O)O)c1 | inactive
COc1ccc(N2CCC(CNC(=S)Nc3c(C)cccc3C)C2)cc1 (configuration not stated) | inactive
CC(Cc1cccc(C(F)(F)F)c1)NCCOC(=O)c1ccccc1 (configuration not stated) | inactive
O=C(Cc1cnn(-c2ccccc2)c1)c1ccc(O)c(O)c1O | inactive
Cc1ccc(S(=O)(=O)ON2C(=O)c3ccccc3C2=O)c(C)c1 | inactive
O=c1c(C(c2ccc(O)cc2)c2c(O)nc3n(c2=O)CCCS3)c(O)nc2n1CCCS2 | inactive
O=[N+]([O-])c1ccc(Cl)c2c1C1C=CCC1C(c1ccccn1)N2 (configuration not stated) | inactive
Cc1c(OCC(=O)NCCCN2CCCC2=O)ccc2c3c(c(=O)oc12)CCCC3 | inactive
Cc1cc(=O)c2c(o1)C(=O)c1occc1C2=O | inactive
C/C(=C/CCC(C)[C@H]1CC[C@@]2(C)C3=C(CC[C@]12C)[C@@]1(C)CCC(=O)C(C)(C)[C@@H]1CC3)C(=O)O (some centres not stated) | inactive
CCOc1cc(C2CC(=O)N3CN(C4CCCCC4)CSC3=C2C#N)ccc1O (configuration not stated) | inactive
N#CC1=C(N)N(c2ccc(Br)cc2)C2=C(C(=O)CCC2)C1c1cccnc1 (configuration not stated) | inactive
Cc1[nH]n(-c2ccccc2)c(=O)c1N=Nc1ccccc1C(=O)O | inactive
COc1cc(/C=C2/C(=O)NN(c3cccc(C)c3)C2=O)cc([N+](=O)[O-])c1O | inactive
COc1cc(/C=C2\S/C(=N/S(=O)(=O)c3ccccc3)NC2=O)c([N+](=O)[O-])cc1OC | inactive
COc1cc(/C=C2/C(=O)NN(c3ccc(F)cc3)C2=O)cc([N+](=O)[O-])c1O | inactive
O=C(O)CN1C(=O)/C(=C2\SC(=S)N(C(Cc3ccccc3)C(=O)O)C2=O)c2ccccc21 (configuration not stated) | inactive
O=C(O)c1cnn2c(C(F)(F)F)cc(-c3ccccc3)nc12 | inactive
O=C1Nc2ccc(Cl)cc2C12Nc1ccccc1-c1nnc(SCc3ccccc3F)nc1O2 (configuration not stated) | inactive

Compound | outcome
Cc1cc(O)c(C(C)C)cc1N=Cc1ccccc1[N+](=O)[O-] | inactive
Cc1csc(N/N=C/c2ccc(O)c([N+](=O)[O-])c2)n1 | inactive
Cc1ccc(S(=O)(=O)Nc2nc(-c3ccc(F)cc3)cs2)cc1 | inactive
CC(=O)c1cc(O)c2ccccc2c1O | inactive
Cc1nc(COC(=O)c2cc(O)c3ccccc3c2O)cs1 | inactive
NC(=O)COc1ccc(/C=C2\C(=O)ON=C2c2ccccc2)cc1 | inactive
CC(=O)N1CCn2c3c(c(=O)c4cc(C)ccc42)CCC31 (configuration not stated) | inactive
O=C(O)c1ccc(Cl)c(S(=O)(=O)Nc2ccc(S(=O)(=O)Nc3cccc(Cl)c3)cc2)c1 | inactive
Cc1ccc(SCc2[nH]nc3c2C(c2ccc(C)o2)C(C#N)=C(N)O3)cc1 (configuration not stated) | inactive
Cc1ccc(C2C(C#N)=C(N)OC3=C2C(=O)CC(C)(C)C3)s1 (configuration not stated) | inactive
CCS(=O)(=O)c1nc(S(=O)(=O)c2ccc(C)cc2)c(N2CCCC2)s1 | inactive
O=C(O)CC/C(=C\c1ccc(N2CCCC2)c([N+](=O)[O-])c1)c1nc2ccccc2s1 | inactive
C=CCNc1cc(N2CCCC2)ccc1[N+](=O)[O-] | inactive
COc1ccc(/C=C2/SC(=S)N(CC(=O)O)C2=O)cc1OCc1ccc(Cl)cc1 | inactive
COc1ccc(O)c(C(=O)c2cc(SCC(=O)O)c3nc4sc5c(c4c(=O)n3c2)CCCC5)c1 | inactive
O=C(O)CSc1cc(C(=O)c2ccccc2O)cn2c(=O)c3c4c(sc3nc12)CCCC4 | inactive
O=C(CNc1ccc2ccccc2c1)N/N=C/c1ccncc1 | inactive
CN(C)c1cccc(C(=O)OC(C(=O)Nc2ccc([N+](=O)[O-])cc2Br)c2ccccc2)c1 (configuration not stated) | inactive
CC1=NN(C(=S)Nc2ccccc2)C(c2ccccc2)C1 (configuration not stated) | inactive
Cc1cccc(C2C3=C(Nc4[nH]n(-c5ccccc5)c(=O)c42)c2ccccc2C3=O)c1 (configuration not stated) | inactive
COc1cc(N2CCCC2)c(OC)cc1C=O | inactive
COc1ccc(S(=O)(=O)CC(=O)c2cc3cccc(C)c3oc2=O)cc1 | inactive
